Measurements from publication PMC5540273 (PLoS ONE, 2017).

Columns and labels:
Settings in all cases: concentration: 1 μM, replicates: in singlicate; n = 1
[1] = tested on: STK36
[2] = tested on: STK39
[3] = tested on: SYK
[4] = tested on: SgK110
[5] = tested on: T1, TAK1
T1 construct: gene MAP3K7

[6] = tested on: TAOK1
[7] = tested on: TAOK2
[8] = tested on: TAOK3
[9] = tested on: TBK1
[10] = tested on: TEC
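Note: KINOMEscan kinase panel screen.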

SMILES: Clc1ccc(-c2nn3ncccc3c2-c2ccnc(Nc3ccc4c(c3)OCCO4)n2)cc1 [GW829116]
- %Inh [1]: 79%
- %Inh [2]: 0%
- %Inh [3]: 0%
- %Inh [4]: 11%
- %Inh [5]: 0%
- %Inh [6]: 0%
- %Inh [7]: 19%
- %Inh [8]: 0%
- %Inh [9]: 19%
- %Inh [10]: 0%

SMILES: CCn1c(-c2nonc2N)nc2c(C#CC(C)(C)O)ncc(OCCCCN)c21.O=C(O)C(F)(F)F.O=C(O)C(F)(F)F [GSK507274]
- %Inh [1]: 0%
- %Inh [2]: 11%
- %Inh [3]: 4%
- %Inh [4]: 0%
- %Inh [5]: 0%
- %Inh [6]: 40%
- %Inh [7]: 8%
- %Inh [8]: 0%
- %Inh [9]: 31%
- %Inh [10]: 0%

SMILES: Nc1n[nH]c2cnc(-c3ccccc3)cc12 [SB-642124]
- %Inh [1]: 0%
- %Inh [2]: 0%
- %Inh [3]: 0%
- %Inh [4]: 50%
- %Inh [5]: 0%
- %Inh [6]: 51%
- %Inh [7]: 9%
- %Inh [8]: 7%
- %Inh [9]: 1%
- %Inh [10]: 68%

SMILES: O=C(Nc1cccc(Oc2ccc3nc(NC(=O)C4CC4)cn3n2)c1)c1ccccc1C(F)(F)F
- %Inh [1]: 4%
- %Inh [2]: 11%
- %Inh [3]: 0%
- %Inh [4]: 0%
- %Inh [5]: 0%
- %Inh [6]: 0%
- %Inh [7]: 34%
- %Inh [8]: 0%
- %Inh [9]: 39%
- %Inh [10]: 5%

SMILES: Cc1cccc(NC(=O)Nc2ccc(Oc3ncnc4ccn(C)c34)cc2)c1
- %Inh [1]: 0%
- %Inh [2]: 0%
- %Inh [3]: 0%
- %Inh [4]: 0%
- %Inh [5]: 0%
- %Inh [6]: 0%
- %Inh [7]: 20%
- %Inh [8]: 0%
- %Inh [9]: 6%
- %Inh [10]: 0%

SMILES: Cl.c1ccc(-c2ccc3c(Nc4ccc5[nH]ccc5c4)ccnc3c2)nc1 [GW440138]
- %Inh [1]: 0%
- %Inh [2]: 0%
- %Inh [3]: 0%
- %Inh [4]: 0%
- %Inh [5]: 0%
- %Inh [6]: 0%
- %Inh [7]: 0%
- %Inh [8]: 0%
- %Inh [9]: 12%
- %Inh [10]: 0%

SMILES: O=C(Nc1cccc(-c2nn3ncccc3c2-c2ccnc(Nc3ccccc3)n2)c1)c1c(F)cccc1F [GSK198271]
- %Inh [1]: 100%
- %Inh [2]: 0%
- %Inh [3]: 37%
- %Inh [4]: 0%
- %Inh [5]: 0%
- %Inh [6]: 90%
- %Inh [7]: 93.2%
- %Inh [8]: 97.3%
- %Inh [9]: 0%
- %Inh [10]: 95.4%

SMILES: O=C(Nc1ccccc1F)NC1CCN(c2ccnc(Nc3ccc(F)cc3)n2)CC1 [GSK1379800]
- %Inh [1]: 0%
- %Inh [2]: 0%
- %Inh [3]: 0%
- %Inh [4]: 0%
- %Inh [5]: 0%
- %Inh [6]: 0%
- %Inh [7]: 0%
- %Inh [8]: 0%
- %Inh [9]: 8%
- %Inh [10]: 0%

SMILES: CCCCc1nn2ncccc2c1-c1ccnc(Nc2ccc(N3CCN(C)CC3)cc2)n1 [GW684941]
- %Inh [1]: 91.4%
- %Inh [2]: 33%
- %Inh [3]: 0%
- %Inh [4]: 10%
- %Inh [5]: 4%
- %Inh [6]: 37%
- %Inh [7]: 47%
- %Inh [8]: 42%
- %Inh [9]: 11%
- %Inh [10]: 0%

SMILES: COc1cc2c(cc1OCCN1CCNCC1)ncc1c3ccc(C#N)cc3[nH]c21
- %Inh [1]: 6%
- %Inh [2]: 33%
- %Inh [3]: 0%
- %Inh [4]: 0%
- %Inh [5]: 95.1%
- %Inh [6]: 0%
- %Inh [7]: 4%
- %Inh [8]: 2%
- %Inh [9]: 81%
- %Inh [10]: 0%
